Results from PubChem BioAssay (NCATS).
Results filed as inconclusive are left out. Values without a mark were called inactive. The source made the active and inactive calls. Calls follow the shape of the dose curve; as a rule, active = well fitted inhibition curve with a large enough effect; inconclusive = small, poorly fitted or top-dose-only effect; inactive = flat fitted curve, though single readings scatter.

System: MCC-26
Assay: qHTS assay to identify novel small-molecules to repurpose for Merkel cell carcinoma treatment (AID 1296009); also: nearly all actives have a fitted effect of over 60% in size
Conditions: MCC and control cell lines, CellTiter-Glo viability, 72 h; series mostly up to 46 µM; activity change, negative = cytotoxicity: at the top concentration
Text: MCC is a rare and aggressive neuroendocrine skin cancer with limited treatment options. Approximately 80% of MCCs have the Merkel cell polyomavirus (MCPyV) DNA integrated into the host genome (virus-positive: VP-MCC) and viral oncogenes drive oncogenesis. The remaining MCCs are virus-negative (VN-MCC) and are caused by UV mutagenesis. To identify novel treatments for VP-MCC and/or VN-MCC we screened three VP-MCC cell lines (WAGA, MKL-1, MKL-2), three VN-MCC cell lines (MCC-13, MCC-26, UISO), and four immortalized, non-transformed control cell lines (HaCaT, HEK293T, CRL7250, NIH-3T3) against ~2,400 compounds in the NCGC Pharmaceutical Collection (NPC) and ~1,900 compounds in the Mechanism Interrogation PlatE (MiPE). Using cell viability as a readout (CellTiter-Glo assay) we found both overlapping and distinct drugs that can be repurposed for the treatment of VP-MCC and VN-MCC.
A high-throughput screen was conducted in 1536-well white flat bottom plates (Corning) on a Kalypsys robotic system. Cell lines WAGA, MKL-1, MKL-2, MCC-13, MCC-26, UISO, HaCaT, HEK293T, CRL7250, and NIH-3T3 were screened against 2 small molecule annotated drug libraries NPC and MIPE in dose response (8 and 11 pt. respectively) measuring cell viability after 72 hours of incubation. […] A 1,536 pintool (Kalypsys) was used to transfer 23 nL of compound in DMSO to the 1,536-well assay plates. After 72 hr incubation at 37 degree celsius, 2.5 uL of CellTiter-Glo (Promega) was dispensed into each well using a BiorapTR. Plates were incubated at room temperature for 10 min, transferred to a ViewLux (PerkinElmer) and the luminescence was recorded using an exposure time of 2 seconds. Relative luminescence units (RLUs) were normalized to in-plate controls (no cells as a positive (cytotoxicity) control, DMSO as negative control) and the normalized data was processed using NCATS in-house software.
% is scaled to controls: 0 for no effect and ±100 for the full control effect; potency is read from the fitted curve at half-maximal effect.

Compound	activity change, negative = cytotoxicity	Potency
CC(C)(C)CC(C)(C)c1ccc(O)c(-n2nc3ccccc3n2)c1	7.25%	–
C[C@@]12C(=O)OC(=O)[C@]1(C)C1CCC2O1	–	4.22 µM (active)
COc1ccc(CCN(C)CCCN2CCc3cc(OC)c(OC)cc3CC2=O)cc1OC	0.799%	–
CNCCc1ccccn1	19.4%	–
Cl/C(=C\n1cncn1)c1ccc(Cl)cc1Cl	-0.807%	–
CCCCCCCCCCC[C@@H](C[C@@H]1OC(=O)[C@H]1CCCCCC)OC(=O)[C@H](CC(C)C)NC=O	-5.05%	–
CCN(CC)CCNC(=O)COc1ccc(OC)cc1	-12.5%	–
CN1CCC(OC(c2ccccc2)c2ccccc2)CC1	-1.63%	–
CCN(CC)CCOc1ccccc1C(=O)CCc1ccccc1	-6.75%	–
C[C@H]1[C@H]2CC[C@H]3[C@@H]4CC=C5C[C@@H](N(C)C)CC[C@]5(C)[C@H]4CC[C@]23CN1C	-4.97%	–
C=C[C@@]1(C)CC(=O)[C@]2(O)[C@@]3(C)[C@@H](O)CCC(C)(C)[C@@H]3[C@H](O)[C@H](OC(C)=O)[C@@]2(C)O1	-1.46%	–
CCCCCCCCCCCCCC[N+](C)(C)Cc1ccccc1	–	21.1 µM (active)
CC(=O)OCC(=O)[C@H]1CC[C@H]2[C@@H]3CCC4=CC(=O)CC[C@]4(C)[C@H]3CC[C@]12C	-2.74%	–
c1ccc(-c2nc[nH]c2-c2ccccc2)cc1	-7.62%	–
CC(C)[N+](C)(C)CC(O)COc1cccc2ccccc12 (stereo not given)	-12%	–
COc1ccc(C(Cl)=C(c2ccc(OC)cc2)c2ccc(OC)cc2)cc1	0.475%	–
Oc1ccccc1C=NCc1ccccc1	5.97%	–
CN1CCN(C2=Nc3ccccc3Sc3ccc(Cl)cc32)CC1	-10.6%	–
CN(C)CCN1C(=O)c2ccccc2N(C)c2ccccc21	-8.4%	–
C#C[C@]1(OC(C)=O)CC[C@H]2[C@@H]3CCC4=C/C(=N/O)CC[C@@H]4[C@H]3CC[C@@]21CC	-14.8%	–

Compound	activity change, negative = cytotoxicity	Potency
O=C1C(CCS(=O)c2ccccc2)C(=O)N(c2ccccc2)N1c1ccccc1 (stereo not given)	2.11%	–
O=C(Nc1ncc([N+](=O)[O-])s1)c1cccs1	-26.7%	–
C=C1c2cccc(O)c2C(O)=C2C(=O)[C@]3(O)C(O)=C(C(N)=O)C(=O)[C@@H](N(C)C)[C@@H]3[C@@H](O)[C@H]12	-2.1%	–
CCOc1cc(OCC)c(C(=O)CCC(=O)O)cc1OCC	8.5%	–
CCCCCCCCCCCCCCCCO	8.73%	–
COc1cc([C@H]2Oc3cc([C@H]4Oc5cc(O)cc(O)c5C(=O)[C@@H]4O)ccc3O[C@@H]2CO)ccc1O	0.339%	–
OCCOCCN1CCN(C2=Nc3ccccc3Sc3ccccc32)CC1	-7.92%	–
Nc1ccc(S(=O)(=O)Nc2cnc3ccccc3n2)cc1	18.4%	–
CCCCCCCCCCCCSCCOCCO	-0.0862%	–
O=C(Nc1ccc([N+](=O)[O-])cc1)Nc1ccc([N+](=O)[O-])cc1	8.15%	–
CCCCNc1ccc(C(=O)OCCOCCOCCOCCOCCOCCOCCOCCOCCOC)cc1	-10.3%	–
CCOC(=O)Nc1ccc2c(c1)N(C(=O)CCN1CCOCC1)c1ccccc1S2	-4.33%	–
COc1cc(C)nc(-n2nc(C)cc2OC)n1	12.8%	–
CCc1ccc(C(=O)C(C)CN2CCCCC2)cc1 (stereo not given)	-16.7%	–
FC1(F)C(F)(F)C(F)(F)C2(F)C(F)(F)C(F)(F)C(F)(F)C(F)(F)C2(F)C1(F)F (stereo not given)	11.3%	–
NCCNc1cccc2ccccc12	0.19%	–
CCCCC(CC)COC(=O)c1ccc(N(C)C)cc1 (stereo not given)	6.89%	–
OC[C@H]1O[C@@H]2O[C@H]3[C@H](O)[C@@H](O)[C@@H](O[C@H]4[C@H](O)[C@@H](O)[C@@H](O[C@H]5[C@H](O)[C@@H](O)[C@@H](O[C@H]6[C@H](O)[C@@H](O)[C@@H](O[C@H]7[C@H](O)[C@@H](O)[C@@H](O[C@H]8[C@H](O)[C@@H](O)[C@@H](O[C@H]1[C@H](O)[C@H]2O)O[C@@H]8CO)O[C@@H]7CO)O[C@@H]6CO)O[C@@H]5CO)O[C@@H]4CO)O[C@@H]3CO	0.947%	–
Cc1cc(NS(=O)(=O)c2ccc(N)cc2)nc(C)n1	8.03%	–
CC(C)Nc1cccnc1N1CCN(C(=O)c2cc3cc(NS(C)(=O)=O)ccc3[nH]2)CC1	-0.632%	–
